# PTAP TSG101 blk = blocks PTAP/TSG101 interaction to inhibit HIV-1 budding; Q99816; Fluorescence polarization, FITC-PTAP peptide / Tsg101 binding; Potency, µM (series often up to 115 µM), for the others: at the highest dose activity change, negative = inhibition, actives largely listed as inhibitors; 340,000 tested, under 10 active; AID 493005; active means well fitted inhibition curve with a large enough effect in the main read-out, with a control signal flat, not every such curve was filed as active; inconclusive means small, poorly fitted or top-dose-only effect, or effect the other way, or a change in a side signal; inactive means no such curve, though single readings can be large or run the other way; further: potency means the concentration at half of the fitted maximal effect; % of control where 0% means no effect
#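 Fluorescence polarization binding of Tsg101 binding domain (10 uM final) to FITC-labeled PTAP peptide (50 nM final) in HEPES pH 7.5 buffer with NaCl, Tween 20, EDTA, TCEP. Compounds added before peptide; binding 20 min at RT.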
# Rango release inh = inhibition of RanGTP-driven Rango-importin beta dissociation | Potency, µM (top dose mostly 46.1 µM), without a hit: at the top dose activity change, negative = inhibition | 340,000 tested, 0.071% active | Biochemical FRET Rango-importin beta, RanGTP-induced dissociation | O95149+P62826; further: potency means the concentration at half of the fitted maximal effect; % of control where 0% means no effect; nearly all actives have a fitted effect of over 45% in size
#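 Rango/importin beta premix (0.1/0.25 uM final), PBS + 1 mM DTT + 0.02% Tween-20 + 0.1% BSA; cpd 5 min RT; FRET pre-read; + RanGTP-RCC1 (0.6 uM Ran, 2 mM GTP, 0.2 uM RCC1); 45 min RT; FRET post-read, ex 430, em 486/530 nm.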
# D3 ag = D3 dopamine receptor (human) agonism. 410,000 tested, 0.58% active. P35462. D3R DiscoveRx beta-arrestin cells, luminescence, 90 min. AID 652048. max activation, %; in the data active means max activation above about 30%; further: 0% is about no effect
#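 Agonist mode: compounds and dopamine controls were applied to plated cells for 90 min at 37 degrees C after an overnight attachment at 1500 cells/well. Luminescent read-out followed 30 - 60 minutes at room temperature with DiscoveRx detection reagent.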
# Rango complex inh = Rango-importin beta binding inhibition; Q14974; Rango CFP/YFP FRET sensor + importin beta, 45 min; Potency, µM (titrated, usually from 92.2 µM), for inactives: at the highest dose inhibition of complex formation; 340,000 tested, 0.031% active; AID 540263;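 further: potency means the concentration at half of the fitted maximal effect; 0% = DMSO wells and 100% = buffer wells lacking importin beta; nearly all actives have a fitted effect of over 15% in size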
# Target sequence (Q14974 whole entry, looked up): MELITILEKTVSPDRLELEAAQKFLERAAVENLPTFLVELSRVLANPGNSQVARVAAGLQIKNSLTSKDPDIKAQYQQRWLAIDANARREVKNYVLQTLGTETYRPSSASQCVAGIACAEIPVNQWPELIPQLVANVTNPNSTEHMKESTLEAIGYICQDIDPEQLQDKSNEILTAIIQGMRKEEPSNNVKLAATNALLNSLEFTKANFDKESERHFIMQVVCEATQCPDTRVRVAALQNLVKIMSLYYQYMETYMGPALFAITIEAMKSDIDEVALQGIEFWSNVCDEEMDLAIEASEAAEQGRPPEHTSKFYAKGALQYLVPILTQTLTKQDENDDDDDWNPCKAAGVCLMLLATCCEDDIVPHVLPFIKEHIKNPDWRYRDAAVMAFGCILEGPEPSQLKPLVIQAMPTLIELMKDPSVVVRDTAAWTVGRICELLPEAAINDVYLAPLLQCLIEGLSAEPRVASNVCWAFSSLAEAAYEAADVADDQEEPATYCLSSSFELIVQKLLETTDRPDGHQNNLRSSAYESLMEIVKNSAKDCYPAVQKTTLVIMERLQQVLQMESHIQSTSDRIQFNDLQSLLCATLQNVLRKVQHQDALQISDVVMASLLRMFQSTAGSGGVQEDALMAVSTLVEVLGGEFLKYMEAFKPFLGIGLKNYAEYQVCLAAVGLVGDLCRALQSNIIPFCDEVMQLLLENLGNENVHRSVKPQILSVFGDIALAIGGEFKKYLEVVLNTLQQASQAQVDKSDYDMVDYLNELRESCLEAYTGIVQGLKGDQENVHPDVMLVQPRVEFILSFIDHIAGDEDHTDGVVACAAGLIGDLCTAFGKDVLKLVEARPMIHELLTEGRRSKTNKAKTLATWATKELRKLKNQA
#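 FRET biosensor (snurportin 1 IBB flanked by EYFP and cerulean), 50 nM, with compound 5 min, then 0.125 microM importin beta in PBS, 1 mM DTT, 0.02% Tween-20, 0.1% BSA. CFP/YFP ratio read after 45 min at room temperature; pre-read flags interference.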
# DRD3 antagonist = blocks the human D3 dopamine receptor; D3R cells, DiscoveRx beta-arrestin luminescence, antagonist mode; stronger effect = lower value; P35462; 360,000 tested, 2.5% active; max response, negative = inhibition, %; AID 652054; in the data active means max response below about -50%; inconclusive means no clear call, values can overlap the other calls; further: on the % scale 0 is the no-effect control and ±100 the full control effect
#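 Cells plated overnight at 1500 cells/well, then exposed to library compounds with dopamine controls for 90 minutes at 37 degrees C. DiscoveRx reagent added for 30–60 minutes at room temperature; luminescence read, quantitative HTS format.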
# Mm-Cpn inhibitor = blocks the Methanococcus maripaludis chaperonin Mm-Cpn. purified Mm-Cpn ATPase, ADP Transcreener TR-FRET. Potency, µM (titrated, usually from 76.9 µM), inactives show top-dose activity, negative = inhibition, hits mostly inhibitors. 330,000 tested, 0.031% active. AID 504842; active means well fitted inhibition curve with a large enough effect; inconclusive means small, poorly fitted or top-dose-only effect; further: potency means the concentration at half of the fitted maximal effect; on the % scale 0 is the no-effect control and ±100 the full control effect; nearly all actives have a fitted effect of over 80% in size
#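 ATPase turnover read by TR-FRET ADP competition (Eu cryptate antibody/ADP-d2, 665/590 nm): 10uM ATP final, 25nM Mm-CPN final, 30 min 37degC after 10-min compound preincubation, pH 7.4 Tris/KCl/MgCl2/DTT buffer.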
# An asterisk follows results filed as active; ? = inconclusive; · = no result shown. Only some compounds are listed: those with a hit (about 2.9% of all), similar ones and a draw of the others. Unless noted, the call rests on the fitted dose curve.
SMILES,PTAP TSG101 blk,Rango release inh,D3 ag,Rango complex inh,DRD3 antagonist,Mm-Cpn inhibitor
COc1ccc(C(C)(C)C)cc1NC(=O)COC(=O)c1cnc(C)cn1,-6%,-1%,-13,-2%,-65*,0%
Cc1ccc(C)c(CN2C(=O)CSc3ccc(C(=O)NCCc4ccc(Cl)cc4)cc32)c1,·,·,2,·,·,·
COc1ccc(CNS(=O)(=O)c2ccc3c(c2)N(C(C)=O)CC(C)S3)cc1 (stereo not given),-2%,1%,7,4%,3,-5%
CC1(Cc2ccccc2Cl)C(=O)Nc2c(Cl)cccc21 (stereo not given),·,·,-15,·,0,·
Cc1ccc(OCC(=O)Nc2ccc(N3CCN(C(=O)c4ccco4)CC3)cc2)cc1C,1%,-14%,11,-1%,6,-3%
CCOC(=O)c1c(-c2ccc(C)o2)csc1NC(=O)CN1CCCCC1,-1%,-3%,2,-4%,18,-6%
Cc1ccc(-n2[nH]c(C)c(/C=N/Nc3ccc([N+](=O)[O-])cc3[N+](=O)[O-])c2=O)cc1,-4%,15%,-21,2%,-56*,-1%
Cc1ccc(-n2c(CCC(=O)O)ccc2-c2cccs2)cc1Cl,·,·,-1,·,·,·
Cc1ccc2nc(COc3ccccc3NC(=O)c3ccccc3F)cc(=O)n2c1,·,·,7,·,·,·
C=C(C)C1CC=C(CN2CCC(O)CC2)CC1 (stereo not given),-8%,3%,-25,4%,?,2%
O=S1(=O)[C@H]2C[C@H](CO)O[C@@]2(CO)CN1Cc1ccc(-c2ccc(F)cc2)cc1,1%,19%,31*,-2%,-20,3%
S=c1[nH]nc(CSc2nc3ccccc3s2)n1Cc1ccccc1,-1%,-1%,-5,?,?,0%
COc1ccc(C(CNC(=O)c2ccc(Cl)c(S(=O)(=O)N3CCCC3)c2)N2CCCC2)cc1 (stereo not given),0%,4%,-18,1%,-77*,-4%
CCN(C[C@H]1N[C@@](C)(C(=O)OC)[C@H]2C(=O)N(Cc3ccccc3)C(=O)[C@@H]12)C(=O)C1CCCCC1,-2%,?,13,-1%,16,1%
COc1ccc(-c2nc3scc(CCNS(=O)(=O)c4ccc5c(c4)OCCO5)n3n2)cc1,·,·,10,·,·,·
O=C(NCc1cccnc1)c1nn(-c2ccccc2F)nc1CO,·,·,-13,·,·,·
CCOC(=O)C1CCCN(Cc2ccc(OC)cc2OC)C1 (stereo not given),-3%,-2%,-8,2%,-52*,-1%
CCOC(=O)Cn1cccc1-c1nc(-c2ccc(OC)cc2)c(-c2ccc(OC)cc2)s1,·,·,1,·,·,·
CC(CN1CCCC1)OC(=O)c1ccc(Cl)cc1 (stereo not given),-6%,-10%,-25,1%,-54*,1%
COc1ccc(NS(=O)(=O)c2ccc(-c3cnc(C4CC4)o3)cc2)cc1Cl,·,·,-17,·,·,·
Cc1ccc(/C=c2\s/c(=C(/C#N)C(=O)N3CCCC3)n(Cc3ccco3)c2=O)s1,?,8.2µM*,-2,?,?,0%
CC(=O)Nc1nc(C(=O)O)cs1,-8%,-12%,-7,1%,-14,2%
CCn1c(SC(C)C(=O)Nc2ccc(N3CCOCC3)cc2)nnc1C1CC1 (stereo not given),-1%,1%,4,-1%,13,1%
OC(CNCc1ccccc1)c1ccccc1 (stereo not given),-9%,-2%,-18,-2%,10,-4%
CCCCCc1cc(=O)oc2c(C(CCN3CCCC3)c3ccc(N(C)C)cc3)c(OC)cc(OC)c12 (stereo not given),0%,8%,-36,4%,?,1%
SMILES,PTAP TSG101 blk,Rango release inh,D3 ag,Rango complex inh,DRD3 antagonist,Mm-Cpn inhibitor
O=C(NC1CCCCC1)c1cccc2c1C(=O)c1ccc(N3CCC(Cc4ccccc4)CC3)cc1S2(=O)=O,?,?,6,?,12,-8%
COc1ccc(-c2c(-c3ccc(O)cc3O)n[nH]c2C(F)(F)F)cc1,-3%,25%,-1,-2%,-12,40µM*
COc1ccc(N=Nc2ccc(O)c3ncccc23)cc1,0%,-3%,-23,6%,-76*,2%
ClCC(CNCc1ccccc1)c1ccccc1 (stereo not given),-5%,9%,-29,1%,-55*,·
COc1ccc(C)cc1N=Nc1ccc(O)c2ncccc12,-2%,-11%,-21,0%,-117*,2%
CC(C)(C)OC(=O)NCCc1nnc(SCc2ccc(Cl)cc2Cl)o1,-4%,1%,-3,-1%,30,-2%
CC(C)(C)OC(=O)NCc1ccc(NC(=O)c2nc[nH]c2C(=O)NCCNC(=O)c2[nH]cnc2C(=O)Nc2ccc(CNC(=O)OC(C)(C)C)cc2)cc1,-1%,1%,42*,6%,76,2%
COc1cc(OC)cc(C(=O)Nc2cc(-c3nc4cccnc4s3)ccc2C)c1,·,·,8,·,·,·
CCCc1ccccc1OCCNS(=O)(=O)c1cc2c(cc1C)OCC(=O)N2,0%,3%,42*,0%,4,-1%
Cc1ccc(NC(=O)CSc2nnc(-c3cc4occc4n3C)n2-c2ccccc2C)cc1F,·,·,8,·,·,·
Fc1ccccc1OCCCCN1CCCCC1,-2%,-6%,-19,0%,-81*,2%
COc1ccc2nc(SCC(=O)c3c(C)[nH]c4ccccc34)nc(C)c2c1,·,·,1,·,·,·
CCOC(=O)c1cnc2c(ccc3ccccc32)c1Nc1ccccc1O,·,·,-7,·,·,·
Cc1ccc2cc3cc(C(=O)NCCCN4CCc5ccccc5C4)oc3nc2c1,1%,15%,-12,1%,-55*,-1%
CCn1c(O)c(/C=N/N=C/c2ccccc2)c2ccc(C3=NNC(=O)CC3)cc21,?,?,7,?,21,0%
O=C(CSc1nc2ccccc2s1)N/N=C/c1cc([N+](=O)[O-])ccc1O,-6%,0%,-8,1%,-61*,1%
Cc1ccc(C(=O)N/C(=C\c2ccc(-c3cc(Cl)ccc3Cl)o2)C(=O)NCc2cccnc2)cc1,-2%,10µM*,-12,?,-12,-5%
O=C(NC(c1ccc(Cl)cc1)c1ccccn1)C1CCN(CCOc2ccc(Cl)cc2Cl)CC1 (stereo not given),·,·,-11,·,-77*,·
Cc1c(C(=O)Nc2ccc(F)cc2)oc2ccc(S(=O)(=O)N3CCC4(CC3)OCCO4)cc12,-14%,-6%,65*,-1%,29,-10%
O=[N+]([O-])c1ccc(O)c(/C=N/n2cnc3ccccc32)c1,-5%,1%,0,-3%,-15,0%

# Assay outcomes (PubChem)
